Several values for one entry are separate records, joined by “and”; a condition that tells them apart may be missing. Identical values can stand only once. Records with an inconclusive call do not appear. Where a structure was tested more than once in an assay, its records may differ in their call. Activity calls are given as the source filed them. Rule for the calls, unless noted: active = hit-call score of the fitted dose curve at least 0.9, where 1 is the maximum; inconclusive = response in the unintended direction; inactive = score below 0.9.
What was measured:
[1] = biological target: mouse Estrogen Receptor alpha (Era), Esr1 (gene 13982) (UniProt P19785); experiment: NVS_NR_mERa: NovaScreen (NVS) Nuclear Receptor Binding Assay for mouse Estrogen Receptor alpha (Era) (AID 2283378);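 note: hit means loss of bound radioligand signal relative to DMSO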
Sequence of mouse Estrogen Receptor alpha (Era), Esr1 (gene 13982) (P19785 whole entry, looked up): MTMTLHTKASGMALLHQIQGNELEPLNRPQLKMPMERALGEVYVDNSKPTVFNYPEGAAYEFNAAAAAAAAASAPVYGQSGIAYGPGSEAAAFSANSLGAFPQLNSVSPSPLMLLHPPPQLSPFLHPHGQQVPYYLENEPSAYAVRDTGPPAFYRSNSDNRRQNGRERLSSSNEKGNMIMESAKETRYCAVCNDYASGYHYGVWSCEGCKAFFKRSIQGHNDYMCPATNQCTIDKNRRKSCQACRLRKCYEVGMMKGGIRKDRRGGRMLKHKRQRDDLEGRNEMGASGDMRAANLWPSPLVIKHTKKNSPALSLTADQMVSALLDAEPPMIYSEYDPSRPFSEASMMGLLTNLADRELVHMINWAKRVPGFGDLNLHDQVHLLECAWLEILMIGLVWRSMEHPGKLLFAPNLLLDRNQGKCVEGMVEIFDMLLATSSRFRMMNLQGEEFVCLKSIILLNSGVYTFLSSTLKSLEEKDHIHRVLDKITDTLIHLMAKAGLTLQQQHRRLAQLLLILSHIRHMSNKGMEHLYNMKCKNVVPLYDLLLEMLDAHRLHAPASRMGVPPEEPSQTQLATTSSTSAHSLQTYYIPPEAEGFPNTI
How it was run: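 Test chemicals competed against a specific radioligand for binding to cell-free mouse Era. Duplicate wells at 25 uM were read 18 hours later by filter-based radiodetection, with loss of signal against DMSO scored as activity.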

[2] = biological target: Estrogen receptor beta (Homo sapiens) (UniProt Q92731); experiment: OT_ER_ERbERb_1440: Odyssey Thera (OT) 24-hour HEK293T Protein-Complementation Assay for Estrogen Receptor-beta/-beta Homodimer (AID 2283380);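 note: scored as signal increase over DMSO baseline for both agonists and antagonists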
Sequence of Estrogen receptor beta (Homo sapiens) (Q92731 whole entry, looked up, the tested form may be a part): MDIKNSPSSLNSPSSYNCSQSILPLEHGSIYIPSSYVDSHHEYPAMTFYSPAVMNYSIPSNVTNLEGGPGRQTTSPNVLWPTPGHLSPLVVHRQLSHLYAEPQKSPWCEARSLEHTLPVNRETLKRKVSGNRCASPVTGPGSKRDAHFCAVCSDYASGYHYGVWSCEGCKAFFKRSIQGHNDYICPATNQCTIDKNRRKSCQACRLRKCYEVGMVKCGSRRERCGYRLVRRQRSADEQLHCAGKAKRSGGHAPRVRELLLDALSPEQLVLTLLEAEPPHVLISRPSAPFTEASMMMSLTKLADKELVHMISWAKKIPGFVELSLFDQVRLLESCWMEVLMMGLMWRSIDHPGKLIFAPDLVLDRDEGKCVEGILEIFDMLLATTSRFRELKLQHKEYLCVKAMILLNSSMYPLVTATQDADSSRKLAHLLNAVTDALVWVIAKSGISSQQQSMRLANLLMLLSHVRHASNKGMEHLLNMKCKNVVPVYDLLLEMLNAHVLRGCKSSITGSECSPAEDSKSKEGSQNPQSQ
How it was run: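 HEK293T cells stably expressing ER beta LBD (aa 310-547) homodimer fragment-complementation reporter, dosed 24 h. Cells formaldehyde-fixed, Draq5-stained; gain in nuclear (agonist) or nuclear plus cytoplasmic (antagonist) fluorescence versus DMSO read by laser scanning cytometry.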

[3] = biological target: Estrogen receptor (Homo sapiens) (UniProt P03372); experiment: OT_ERa_GFPERaERE_0480: Odyssey Thera (OT) 8-hour HeLa Transcription Induction Assay for Estrogen Receptor (AID 2283381; active = hit-call score of the fitted dose curve at least 0.9, where 1 is the maximum; inactive = score below 0.9)
Sequence of Estrogen receptor (Homo sapiens) (P03372 whole entry, looked up): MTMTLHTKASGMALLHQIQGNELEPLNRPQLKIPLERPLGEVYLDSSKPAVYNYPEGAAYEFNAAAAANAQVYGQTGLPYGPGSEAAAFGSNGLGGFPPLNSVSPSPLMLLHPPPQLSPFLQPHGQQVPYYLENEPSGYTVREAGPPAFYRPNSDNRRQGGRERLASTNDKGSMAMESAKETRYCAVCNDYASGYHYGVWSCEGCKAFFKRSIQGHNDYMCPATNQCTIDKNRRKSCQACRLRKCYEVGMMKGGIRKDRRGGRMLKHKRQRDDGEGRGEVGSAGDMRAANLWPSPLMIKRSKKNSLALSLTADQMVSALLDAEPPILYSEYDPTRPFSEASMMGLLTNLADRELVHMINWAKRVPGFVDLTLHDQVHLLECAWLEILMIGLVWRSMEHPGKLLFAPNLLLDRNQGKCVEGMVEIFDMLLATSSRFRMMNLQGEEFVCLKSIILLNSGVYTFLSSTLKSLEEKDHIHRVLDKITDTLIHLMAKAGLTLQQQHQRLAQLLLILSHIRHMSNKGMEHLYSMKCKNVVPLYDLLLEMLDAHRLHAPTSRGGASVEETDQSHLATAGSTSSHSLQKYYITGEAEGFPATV
How it was run: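 Fluorescence microscopy with high-content image analysis measures ERE-driven GFP induction in HeLa cells at 8 h post-dose. Increases fitted against DMSO baseline.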

[4] = biological target: Estrogen receptor (Homo sapiens) (UniProt P03372); experiment: OT_ERa_GFPERaERE_0120: Odyssey Thera (OT) 2-hour HeLa Transcription Induction Assay for Estrogen Receptor (AID 2283382)
How it was run: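 Fluorescence-microscopy images of the GFP-ERα/ERE reporter, scored by high-content image algorithms, give the readout. HeLa exposure lasted 2 h, and only signal increase over DMSO was fitted.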

[5] = biological target: Bile acid receptor (Homo sapiens) (UniProt Q96RI1); experiment: OT_FXR_FXRSRC1_0480: Odyssey Thera (OT) 8-hour HEK293T Protein-Complementation Assay for Farnesoid X receptor/SRC-1 Co-activator (AID 2283383)
Sequence of Bile acid receptor (Homo sapiens) (Q96RI1 whole entry, looked up, the tested form may be a part): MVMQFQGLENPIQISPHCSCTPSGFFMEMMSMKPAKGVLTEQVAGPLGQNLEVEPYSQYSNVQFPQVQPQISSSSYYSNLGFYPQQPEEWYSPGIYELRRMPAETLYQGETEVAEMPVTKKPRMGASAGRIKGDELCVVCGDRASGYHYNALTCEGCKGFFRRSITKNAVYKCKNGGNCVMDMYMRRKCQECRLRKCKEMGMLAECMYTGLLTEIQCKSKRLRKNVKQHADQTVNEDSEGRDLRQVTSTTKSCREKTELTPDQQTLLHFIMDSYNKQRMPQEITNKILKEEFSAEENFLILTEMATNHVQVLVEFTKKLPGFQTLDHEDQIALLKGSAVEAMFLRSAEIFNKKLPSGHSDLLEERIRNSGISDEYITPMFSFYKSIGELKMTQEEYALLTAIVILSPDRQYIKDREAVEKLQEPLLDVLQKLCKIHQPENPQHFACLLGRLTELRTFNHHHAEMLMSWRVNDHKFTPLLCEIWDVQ
How it was run: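 Binding of FXR to coactivator SRC-1 was read as fluorescence from a reconstituted split reporter in HEK293T cells, 8 h after chemical addition. Only increases in signal versus DMSO were fit.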

[6] = biological target: Bile acid receptor (Homo sapiens) (UniProt Q96RI1); experiment: OT_FXR_FXRSRC1_1440: Odyssey Thera (OT) 24-hour HEK293T Protein-Complementation Assay for Farnesoid X receptor/SRC-1 Co-activator (AID 2283384)
How it was run: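 Protein-fragment complementation: FXR and SRC-1 fused to reporter fragments that reassemble on interaction, read by fluorescence intensity. Human HEK293T cells measured 24 h post-dose; positive-direction fit versus DMSO.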

[7] = biological target: Retinoic acid receptor RXR-alpha (Homo sapiens) (UniProt P19793); experiment: OT_NURR1_NURR1RXRa_0480: Odyssey Thera (OT) 8-hour HEK293T Protein Complementation Assay for Nurr1/retinoid X receptor (RXR) (AID 2283385)
Sequence of Retinoic acid receptor RXR-alpha (Homo sapiens) (P19793 whole entry, looked up, the tested form may be a part): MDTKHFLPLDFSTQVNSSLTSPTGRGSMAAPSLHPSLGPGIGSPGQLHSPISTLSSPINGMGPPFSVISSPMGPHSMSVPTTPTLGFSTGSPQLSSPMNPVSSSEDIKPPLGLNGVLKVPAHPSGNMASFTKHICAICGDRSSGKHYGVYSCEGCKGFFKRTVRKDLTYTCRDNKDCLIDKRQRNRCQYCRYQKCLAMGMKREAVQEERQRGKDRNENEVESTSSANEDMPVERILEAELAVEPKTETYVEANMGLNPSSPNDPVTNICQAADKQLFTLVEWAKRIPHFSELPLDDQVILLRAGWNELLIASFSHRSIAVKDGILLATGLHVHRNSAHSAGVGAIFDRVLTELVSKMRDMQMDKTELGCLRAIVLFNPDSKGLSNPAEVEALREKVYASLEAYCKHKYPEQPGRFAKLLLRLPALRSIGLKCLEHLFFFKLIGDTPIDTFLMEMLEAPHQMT
How it was run: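 Interaction of Nurr1 with RXRα read as reconstituted reporter fluorescence in a HEK293T fragment-complementation system, 8 h post-treatment; increase over DMSO baseline analysed.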

[8] = biological target: Retinoic acid receptor RXR-alpha (Homo sapiens) (UniProt P19793); experiment: OT_NURR1_NURR1RXRa_1440: Odyssey Thera (OT) 24-hour HEK293T Protein Complementation Assay for Nurr1/retinoid X receptor (RXR) (AID 2283386)
How it was run: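 Gain in fluorescence, fitted relative to DMSO, reflects Nurr1–RXRα association in HEK293T cells after 24 h dosing. Bait and prey are each linked to a reporter-protein fragment that reassembles on interaction.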

[9] = biological target: Peroxisome proliferator-activated receptor gamma (Homo sapiens) (UniProt P37231); experiment: OT_PPARg_PPARgSRC1_0480: Odyssey Thera (OT) 8-hour Protein-Complementation Assay for Peroxisome Proliferator-activated Receptor Gamma / SRC-1 Co-activator (AID 2283387);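 note: nuclear to cytoplasmic split Venus YFP fluorescence ratio reporting PPARg SRC-1 interaction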
Sequence of Peroxisome proliferator-activated receptor gamma (Homo sapiens) (P37231 whole entry, looked up, the tested form may be a part): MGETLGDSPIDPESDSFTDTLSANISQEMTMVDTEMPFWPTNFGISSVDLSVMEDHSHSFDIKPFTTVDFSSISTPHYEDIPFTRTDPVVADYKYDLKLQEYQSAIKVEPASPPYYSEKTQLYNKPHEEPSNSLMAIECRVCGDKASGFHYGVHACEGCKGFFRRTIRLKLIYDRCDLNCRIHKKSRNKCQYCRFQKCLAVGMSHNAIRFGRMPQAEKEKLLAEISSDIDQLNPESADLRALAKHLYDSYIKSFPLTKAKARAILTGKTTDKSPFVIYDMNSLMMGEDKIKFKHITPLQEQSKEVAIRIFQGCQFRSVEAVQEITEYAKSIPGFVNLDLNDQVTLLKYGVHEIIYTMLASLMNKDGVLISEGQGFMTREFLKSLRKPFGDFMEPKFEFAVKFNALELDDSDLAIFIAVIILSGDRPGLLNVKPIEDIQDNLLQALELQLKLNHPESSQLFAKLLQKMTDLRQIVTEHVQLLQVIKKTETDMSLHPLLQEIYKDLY
How it was run: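 HEK293T transiently transfected with PPARg and SRC-1 fused to Venus YFP fragments, compounds 8 h at 37C. Fixed, Draq5-stained cells imaged; nuclear/cytoplasmic 488 nm fluorescence ratio over at least 350 cells per image; gain fitted versus DMSO.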

[10] = biological target: Peroxisome proliferator-activated receptor gamma (Homo sapiens) (UniProt P37231); experiment: OT_PPARg_PPARgSRC1_1440: Odyssey Thera (OT) 24-hour Protein-Complementation Assay for Peroxisome Proliferator-activated Receptor Gamma/ SRC-1 Co-activator (AID 2283388)
How it was run: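 Transient HEK293T, YFP fragments 1-158/159-239 (mutant IFP1/IFP2) fused to PPARg/SRC-1; 24 h dosing; fix 4% formaldehyde, Draq5; Opera imaging 488/635 nm; N/C ratio, gain vs DMSO.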

[11] = biological target: human Norepinephrine Transporter (NET), SLC6A2 (gene 6530) (UniProt P23975); experiment: NVS_TR_hNET: NovaScreen (NVS) Transporter Assay for human Norepinephrine Transporter (NET) (AID 2283377);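 note: cell-free membrane protein extracted from CHO cells expressing human NET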;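 for AC50: displacement of radioligand from human NET seen as loss of scintillation signal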
Sequence of human Norepinephrine Transporter (NET), SLC6A2 (gene 6530) (P23975 whole entry, looked up): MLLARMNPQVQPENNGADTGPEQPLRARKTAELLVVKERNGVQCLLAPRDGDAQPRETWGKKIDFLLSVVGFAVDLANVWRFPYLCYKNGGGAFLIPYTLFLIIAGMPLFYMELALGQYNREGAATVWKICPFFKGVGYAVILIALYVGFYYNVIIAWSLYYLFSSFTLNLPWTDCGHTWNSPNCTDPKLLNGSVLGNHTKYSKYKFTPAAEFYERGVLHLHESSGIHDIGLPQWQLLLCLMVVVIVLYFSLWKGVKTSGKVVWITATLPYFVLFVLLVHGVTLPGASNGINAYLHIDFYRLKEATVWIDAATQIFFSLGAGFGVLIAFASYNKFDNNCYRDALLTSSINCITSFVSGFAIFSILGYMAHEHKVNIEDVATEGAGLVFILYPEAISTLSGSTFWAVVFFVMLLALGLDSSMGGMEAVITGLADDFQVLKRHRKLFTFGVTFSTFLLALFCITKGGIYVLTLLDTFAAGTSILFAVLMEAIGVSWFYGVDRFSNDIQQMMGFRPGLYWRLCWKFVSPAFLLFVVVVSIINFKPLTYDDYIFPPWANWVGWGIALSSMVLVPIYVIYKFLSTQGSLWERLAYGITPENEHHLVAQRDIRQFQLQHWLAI
How it was run: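 CHO cell extracts expressing the transporter; tritiated or iodinated tracer displaced competitively; filtration plus scintillation readout at 1 h. Single-point duplicates at 25 uM, concentration series for follow-up; activity = signal drop relative to DMSO.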

[12] = biological target: Agonist Androgen Response Element (ARE), AR (gene 367) (UniProt P10275); experiment: OT_AR_ARELUC_AG_1440: Odyssey Thera (OT) 24-hour CHO-K1 Luciferase Assay for Agonist Androgen Response Element (ARE) (AID 2283379)
Sequence of Agonist Androgen Response Element (ARE), AR (gene 367) (P10275 whole entry, looked up): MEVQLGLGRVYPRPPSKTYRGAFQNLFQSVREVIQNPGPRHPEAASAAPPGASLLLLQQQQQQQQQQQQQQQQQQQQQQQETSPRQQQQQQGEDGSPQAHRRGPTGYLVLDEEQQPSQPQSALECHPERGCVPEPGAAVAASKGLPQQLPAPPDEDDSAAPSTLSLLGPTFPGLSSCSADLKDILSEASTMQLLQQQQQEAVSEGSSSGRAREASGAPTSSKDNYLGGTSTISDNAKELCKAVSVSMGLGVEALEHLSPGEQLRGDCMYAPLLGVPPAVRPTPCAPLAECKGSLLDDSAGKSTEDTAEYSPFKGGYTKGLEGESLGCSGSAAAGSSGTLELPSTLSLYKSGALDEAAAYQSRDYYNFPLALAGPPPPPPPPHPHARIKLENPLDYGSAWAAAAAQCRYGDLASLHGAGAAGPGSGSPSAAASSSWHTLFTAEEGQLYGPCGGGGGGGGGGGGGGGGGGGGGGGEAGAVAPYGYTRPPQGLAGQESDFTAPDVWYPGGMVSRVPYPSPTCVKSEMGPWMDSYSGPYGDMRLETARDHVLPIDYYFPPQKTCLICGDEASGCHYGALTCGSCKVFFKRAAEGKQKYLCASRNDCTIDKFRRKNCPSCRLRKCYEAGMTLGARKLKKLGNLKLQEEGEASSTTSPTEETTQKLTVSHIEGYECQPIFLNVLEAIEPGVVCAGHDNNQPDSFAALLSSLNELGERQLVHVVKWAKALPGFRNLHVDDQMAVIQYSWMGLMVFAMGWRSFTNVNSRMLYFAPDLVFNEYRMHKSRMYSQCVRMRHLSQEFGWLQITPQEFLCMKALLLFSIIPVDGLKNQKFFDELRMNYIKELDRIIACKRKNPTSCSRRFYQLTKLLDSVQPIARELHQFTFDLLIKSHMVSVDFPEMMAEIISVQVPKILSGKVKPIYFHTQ
How it was run: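 Gain-of-signal reporter endpoint: cells (CHO-K1, hamster) are treated 24 h, luciferin/ATP reagent added, and luminescence compared with DMSO baseline.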

[13] = CEETOX_H295R_11DCORT: CeeTox H295R High-throughput Steroidogenesis Assay for 11-Deoxycortisol (11DCORT) (AID 2283432; active = hit-call score of the fitted dose curve at least 0.9, where 1 is the maximum; inactive = score below 0.9;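 for AC50: human adrenal H295R cells prestimulated with 10 µM forskolin for 48 h; 11-deoxycortisol secreted into the medium measured by LC-MS/MS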); conditions: actives raise or lower the signal
How it was run: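 H295R cells prestimulated 48 h with 10 uM forskolin, then exposed 48 h to chemical in 0.1% DMSO. 11-Deoxycortisol in medium quantified by HPLC-MS/MS after MTBE extraction; bidirectional fit versus DMSO. MTT viability read in same wells.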

[14] = CEETOX_H295R_OHPREG: CeeTox H295R High-throughput Steroidogenesis Assay for OH-Pregnenolone (OHPREG) (AID 2283434; active = hit-call score of the fitted dose curve at least 0.9, where 1 is the maximum; inactive = score below 0.9); conditions: actives raise or lower the signal
How it was run: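 H295R, 10 uM forskolin pre-stim 48 h; test chemical 48 h, 0.1% DMSO final. MTBE extraction, reverse-phase C18 HPLC-ESI+ MS/MS of medium. Gain/loss vs DMSO; viability by MTT in same wells.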

[15] = CEETOX_H295R_ANDR: CeeTox H295R High-throughput Steroidogenesis Assay for Androstenedione (ANDR) (AID 2283436; active = hit-call score of the fitted dose curve at least 0.9, where 1 is the maximum; inactive = score below 0.9;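 note: human H295R adrenal cells exposed for 48 h with androstenedione measured in medium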); conditions: actives raise or lower the signal
How it was run: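 48 h chemical exposure, H295R cells, DMEM/F12 + ITS+ and Nu-Serum. Medium androstenedione: MTBE extraction, C18 reverse-phase HPLC, ESI+ MS/MS. Fit bidirectional vs DMSO; MTT viability in same wells.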

[16] = CEETOX_H295R_CORTIC: CeeTox H295R High-throughput Steroidogenesis Assay for Corticosterone (CORTIC) (AID 2283437; active = hit-call score of the fitted dose curve at least 0.9, where 1 is the maximum; inactive = score below 0.9;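 note: corticosterone secreted into medium quantified by mass spectrometry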;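 for AC50: human H295R adrenal cells prestimulated with forskolin before chemical exposure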); conditions: actives raise or lower the signal
How it was run: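 48 h forskolin (10 uM) prestim, then 48 h chemical exposure, final DMSO 0.1%. Readout: corticosterone in medium by LC-MS/MS after MTBE extraction. Gain/loss fit vs DMSO; MTT viability in same wells.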

[17] = CEETOX_H295R_CORTISOL: CeeTox H295R High-throughput Steroidogenesis Assay for Cortisol (AID 2283438; active = hit-call score of the fitted dose curve at least 0.9, where 1 is the maximum; inactive = score below 0.9); conditions: actives raise or lower the signal
How it was run: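 Cortisol measured by HPLC-MS/MS after MTBE extraction of medium from H295R cells exposed 48 h to chemical (0.1% DMSO), following 48 h prestimulation with 10 uM forskolin. Viability assessed by MTT in the same wells.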

[18] = CEETOX_H295R_DOC: CeeTox H295R High-throughput Steroidogenesis Assay for DOC (AID 2283439; active = hit-call score of the fitted dose curve at least 0.9, where 1 is the maximum; inactive = score below 0.9); conditions: actives raise or lower the signal
How it was run: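 11-Deoxycorticosterone quantified in medium by MTBE extraction and HPLC-MS/MS after 48 h chemical exposure (0.1% DMSO) of forskolin-primed (10 uM, 48 h) H295R cells. Same-well MTT viability; data fitted bidirectionally against DMSO.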

[19] = CEETOX_H295R_ESTRADIOL: CeeTox H295R High-throughput Steroidogenesis Assay for Estradiol (AID 2283440; active = hit-call score of the fitted dose curve at least 0.9, where 1 is the maximum; inactive = score below 0.9;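 note: estradiol secreted into medium quantified by LC-MS/MS after dansyl derivatisation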); conditions: actives raise or lower the signal
How it was run: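 Following OECD 456 with minor changes, H295R cells received 10 uM forskolin for 48 h and then test chemical for 48 h. Hormone output was read by HPLC-MS/MS, with cytotoxic concentrations diluted until MTT viability reached ≥70%.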

[20] = CEETOX_H295R_ESTRONE: CeeTox H295R High-throughput Steroidogenesis Assay for Estrone (AID 2283441; active = hit-call score of the fitted dose curve at least 0.9, where 1 is the maximum; inactive = score below 0.9); conditions: actives raise or lower the signal
How it was run: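 Estrone secreted into medium quantified by LC-MS/MS after dansyl chloride derivatization, following 48 h chemical exposure (0.1% DMSO final) of forskolin-prestimulated (10 uM, 48 h) H295R cells; gain or loss fitted against DMSO; MTT viability in same wells.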

Measured: AC50

CCCCCCCCCCCO
inactive: [1] | [2] | [3] | [4] | [5] | [6] | [7] | [8] | [9] | [10]

O=C(OCCCCCCOC(=O)c1ccccc1)c1ccccc1
inactive: [11] | [3] | [4] | [6] | [7]
active: [5] 50 µM

c1ccc(C[n+]2cccc3ccccc32)cc1
inactive: [2] | [3] | [4] | [5] | [6] | [9] | [10]
active: [11] 15.4 µM

NCc1cccc(C2CCN(C(=O)c3ccc(C#Cc4ccccc4F)o3)CC2)c1
active: [11] 4.42 µM | [4] 12 µM
inactive: [12] | [3] | [6] | [9] | [10]

CC/C(=C(/CC)c1ccc(O)cc1)c1ccc(O)cc1
inactive: [11] | [5] | [6] | [7] | [8]

CCCCCCCCN(C)CCCCCCCC
not listed: [2] | [5] | [6] | [11] | [19] | [20]
inactive: all other assays above

CCCCCCCCOC(=O)c1cc(O)c(O)c(O)c1
active: [11] 5.24 µM | [1] 11.3 µM | [2] 11.6 µM | [3] 50 µM | [4] 3.33 µM | [5] 63.6 µM | [8] 68.5 µM | [18] 5 µM
inactive: [7] | [8] | [9] | [10] | [13] | [14] | [17] | [19] | [20]

OCCO
inactive: [12] | [3] | [4] | [6] | [8] | [9] | [10]

CN(C)c1ccc(C(=C2C=CC(=[N+](C)C)C=C2)c2ccc(N(C)C)cc2)cc1
active: [11] 4.79 µM
inactive: [12] | [2] | [3] | [4] | [9] | [10]

Cc1occc1C(=O)Nc1ccc(C(=O)N2CCC(F)(F)/C(=C\C(=O)N3CCC(N4CCCCC4)CC3)c3ccccc32)cc1
active: [7] 28.6 µM | [8] 28.3 µM
inactive: [12] | [2] | [3] | [4] | [9] | [10]

CCN(Cc1cccnc1)C(=O)c1cccc(Cl)c1[C@]1(C)C(=O)N(Cc2ccc(OC)cc2OC)c2ccc(Cl)cc21
inactive: [12] | [2] | [3] | [4] | [7] | [8] | [9] | [10]
active: [5] 0.278 µM | [6] 0.59 µM

CCCOC(=O)c1cc(O)c(O)c(O)c1
active: [2] 12.7 µM
inactive: [1] | [3] | [4] | [5] | [6] | [7] | [8] | [9] | [10]

Cc1cn([C@H]2C[C@H](N=[N+]=[N-])[C@@H](CO)O2)c(=O)[nH]c1=O
inactive: [11] | [3] | [4] | [5] | [7] | [8] | [9] | [10]

O=c1c(-c2ccc(O)cc2)coc2cc(O)cc(O)c12
active: [5] 12.5 µM and 11.5 µM and 13.4 µM | [6] 18.9 µM and 20.5 µM and 18.6 µM | [7] 29 µM [middle of 4 runs] | [13] 11.9 µM | [15] 14.1 µM | [17] 12.4 µM | [18] 4.44 µM
inactive: [12] | [5] | [6] | [7] | [8] | [9] | [10] | [16]

CN(C[C@@H](CC[N+]12CCC(C3CCCCC3)(CC1)CC2)c1ccc(Cl)c(Cl)c1)C(=O)c1cc(C(F)(F)F)cc(C(F)(F)F)c1
active: [11] 1.38 µM | [3] 12.4 µM | [5] 85.4 µM | [6] 78.1 µM
inactive: [1] | [12] | [2] | [4] | [9] | [10]

Clc1cc(Cl)c2c(c1)N=C1CCCCCN1C2
active: [11] 3.55 µM
not listed: [1] | [2] | [5] | [12] | [15] | [19] | [20]
inactive: all other assays above

CC(C)(C)c1cc(/C=C2\SC(N)=NC2=O)cc(C(C)(C)C)c1O
inactive: [1] | [2] | [3] | [4] | [7] | [8] | [9] | [10] | [13] | [14] | [17] | [19] | [20]
active: [6] 50 µM | [9] 77.1 µM | [10] 66 µM | [16] 0.754 µM | [18] 0.866 µM

CCCCCCCCCCCC[N+](C)(C)C
inactive: [2] | [9] | [10] | [13] | [14] | [16] | [17] | [18]
active: [11] 7.96 µM

— PubChem BioAssay (EPA / NIEHS)
